Laboratory results taken from PubChem BioAssay (Tox21).
Where “and” joins values, the source holds several entries; their conditions need not be identical. Equal values may be shown once. Results filed as inconclusive are left out. Where a call stands in place of a potency, no number is given. Where a structure was tested more than once in an assay, its records may differ in their call. Calls of active or inactive are those of the source. Unless noted, calls follow the shape of the dose curve; as a rule, active = well fitted curve in the direction sought with a large enough effect in the repeat runs; inconclusive = weak or mixed curves; inactive = no such curve, though single readings can be large; an effect the other way counts as inactive or inconclusive.

Assays:
[1] = qHTS assay to identify small molecule agonists of the vitamin D receptor (VDR) signaling pathway - cell viability counter screen (AID 743224); also: nearly all actives have a fitted effect of over 50% in size; also: potency is read from the fitted curve at half-maximal effect
Summary of the method: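 Viability is measured in the same wells as the VDR-bla reporter assay: after 16 h compound treatment and 2 h substrate loading, CellTiter-Glo is added and luminescence read 30 min later.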

[2] = qHTS assay to identify small molecule antagonists of the vitamin D receptor (VDR) signaling pathway - cell viability counter screen (AID 743225); also: nearly all actives have a fitted effect of over 50% in size; also: potency is read from the fitted curve at half-maximal effect
Summary of the method: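 Cytotoxicity counter screen read by CellTiter-Glo luminescence (30 min, room temperature) in the same wells as the VDR-bla antagonist readout. HEK 293T VDR-UAS-bla cells had 16 h at 37C with compound and 3 nM (final) 1-alpha,25-dihydroxyvitamin D3, then 2 h with FRET substrate.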

[3] = qHTS assay to identify small molecule agonists of the NFkB signaling pathway (AID 1159509; active = well fitted curve in the direction sought with a large enough effect in the signal ratio in the repeat runs, not every such curve was filed as active; the % refers to the signal ratio; also: series mostly up to about 61 µM)
Summary of the method: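 After overnight attachment, reporter cells received test compounds, DMSO or positive controls and were incubated 5 hr at 37 C. FRET substrate was then added for 1.5 hr at room temperature before dual-emission fluorescence reading.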

[4] = qHTS assay to identify small molecule agonists of the NFkB signaling pathway - cell viability counter screen (AID 1159515; calls by dose curve; also: nearly all actives have a fitted effect of over 55% in size; also: potency is read from the fitted curve at half-maximal effect)
Summary of the method: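 Multiplexed viability readout: after the 5 hr compound exposure and 1.5 hr FRET substrate step, CellTiter-Glo reagent went into the same NFkB-bla ME-180 wells; ATP luminescence was measured after 30 min at room temperature.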

[5] = qHTS assay to identify small molecule agonists of the endoplasmic reticulum stress response signaling pathway (AID 1159516; active = well fitted activation curve with a large enough effect in the signal ratio in the repeat runs, not every such curve was filed as active; the % refers to the signal ratio)
Summary of the method: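 Tox21 10K library screened in quantitative HTS format on ESRE-bla HeLa cells, a beta-lactamase reporter under ER stress response element control; 5 hr treatment, FRET read.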

[6] = qHTS assay to identify small molecule agonists of the endoplasmic reticulum stress response signaling pathway - cell viability counter screen (AID 1159517; calls by dose curve; also: series mostly up to about 61 µM; nearly all actives have a fitted effect of over 50% in size)
Summary of the method: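 Luminescence readout: CellTiter-Glo, 30 min RT, same wells as the ESRE-bla reporter read. HeLa ESRE-bla, 1,500 cells/well, o/n 37 C; cpd 5 hr 37 C/5% CO2.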

[7] = qHTS assay to identify small molecule antagonists of the retinoid-related orphan receptor gamma (ROR-gamma) signaling pathway - cell viability counter screen (AID 1159520); also: nearly all actives have a fitted effect of over 50% in size; also: potency is read from the fitted curve at half-maximal effect
Summary of the method: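 Tet-on ROR gamma CHO cells (1,000/well) were plated 4 hr, given compounds in DMSO for 2 hr at 37 C, then induced with 1 uM final doxycycline for 16 hr. Viability was read as ATP by CellTiter-Glo luminescence after 30 min.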

[8] = biological target: Nuclear receptor ROR-gamma (Homo sapiens) (UniProt P51449); assay: qHTS assay to identify small molecule antagonists of the retinoid-related orphan receptor gamma (ROR-gamma) signaling pathway (AID 1159521; also: nearly all actives have a fitted effect of over 50% in size; also: potency is read from the fitted curve at half-maximal effect)
Summary of the method: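 Antagonist read-out: drop in luminescence (ONE-Glo) from an RORE-LUC reporter in CHO cells with doxycycline-inducible ROR-gamma; 2 hr compound pretreatment, 1 uM doxycycline, 16 hr incubation at 37 C.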

[9] = qHTS assay to identify small molecule agonists of the AP-1 signaling pathway - cell viability counter screen (AID 1159525; calls by dose curve; also: nearly all actives have a fitted effect of over 55% in size; also: potency is read from the fitted curve at half-maximal effect)
Summary of the method: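 ME-180 AP-1-bla, 2500 cells/well, Opti-MEM + 0.5% dialyzed FBS; overnight 37 °C; cpd 15-pt titration, 5 h 37 °C; CellTiter-Glo 30 min RT; luminescence read; normalised to TOAB and DMSO controls.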

[10] = qHTS assay to identify small molecule agonists of the AP-1 signaling pathway (AID 1159526; calls by dose curve)

Row | Compound | Potency [1] | Potency [2] | outcome [3] | Potency [4] | Potency [5] | Potency [6] | Potency [7] | Potency [8] | Potency [9] | outcome [10]
1 | CCOCCOCCO | inactive | inactive | inactive | inactive | inactive | inactive | inactive | inactive | inactive | inactive
2 | O=C(c1ccc(OCCN2CCCCC2)cc1)c1c(-c2ccc(O)cc2)sc2cc(O)ccc12 | 55 µM (active) and 21.9 µM (active) and 33.5 µM (active) | 17.4 µM (active) | inactive | 55 µM (active) and 54.9 µM (active) and inactive | inactive | inactive | 61.2 µM (active) and inactive | 13.7 µM (active) and 19.3 µM (active) | inactive | inactive
3 | CN(C)CCC=C1c2ccccc2CCc2ccccc21 | 49 µM (active) and 21.9 µM (active) | 21.9 µM (active) and 49 µM (active) and inactive | inactive | inactive | inactive | inactive | inactive | 30.6 µM (active) and inactive | inactive | 
4 | Clc1nc(Cl)c(Cl)c(Cl)c1Cl | inactive | inactive | inactive | inactive | inactive | inactive | inactive | inactive | inactive | inactive
5 | Cc1c(C(N)=O)cc([N+](=O)[O-])cc1[N+](=O)[O-] | inactive | inactive | inactive | inactive | inactive | inactive | inactive | inactive |  | inactive
6 | COC(C)COC(C)COC(C)CO (stereo not drawn) | inactive | inactive | inactive | inactive | inactive | inactive | inactive | inactive |  | inactive
7 | C#C[C@]1(O)CC[C@H]2[C@@H]3CCc4cc(OC)ccc4[C@H]3CC[C@@]21C | inactive | inactive | inactive | inactive | inactive | inactive | inactive | inactive | inactive | 
8 | c1ccc2c(c1)Oc1ccccc1S2 | inactive | inactive | inactive | inactive | inactive | inactive | inactive | inactive | inactive | 
9 | c1ccc(Nc2ccccc2)cc1 | inactive | inactive | inactive | inactive | inactive | inactive | 54.4 µM (active) and inactive | 13.7 µM (active) and inactive | inactive | 
10 | CC(=O)c1ccccn1 | inactive | inactive | inactive | inactive | inactive | inactive | inactive | inactive | inactive | inactive
11 | CC(C)Oc1ccc2c(=O)c(-c3ccccc3)coc2c1 | inactive | inactive | inactive | inactive | inactive | inactive | inactive | inactive |  | inactive
12 | CC(=O)CC/C=C(\C)CCC=C(C)C | inactive | inactive | inactive | inactive | inactive | inactive | inactive | inactive |  | inactive
13 | O=C(Nc1ccc(Cl)cc1)Nc1ccc(Cl)c(Cl)c1 | 19.4 µM (active) and 11 µM (active) | inactive | inactive | inactive | inactive | inactive | 17.1 µM (active) | 17.2 µM (active) | inactive | 
14 | CCCCCCCCCCCO | inactive and 49 µM (active) | inactive | inactive | inactive and 49 µM (active) | inactive | inactive | inactive | inactive |  | inactive
15 | Brc1cc(Oc2cc(Br)c(Br)c(Br)c2Br)c(Br)c(Br)c1Br | inactive | inactive | inactive | 1.56 µM (active) and inactive | inactive | inactive | inactive | inactive | 55.2 µM (active) and inactive | inactive
16 | O=S(=O)(O)c1ccc(O)cc1 | inactive | inactive | inactive | inactive | inactive | inactive | inactive | inactive |  | inactive
17 | COC(=O)c1ccccc1 | inactive | inactive | inactive | inactive | inactive | inactive | inactive | inactive |  | inactive
18 | CCCCCCCCCC(=O)OC | inactive | inactive | inactive | inactive | inactive | inactive | inactive | inactive |  | inactive
19 | Cc1cccc(N(C)C(=S)Oc2ccc3ccccc3c2)c1 | inactive | 15.5 µM (active) and inactive | inactive | inactive | inactive | inactive | inactive | inactive |  | inactive
20 | CCCCC(CC)COP(=O)(OCC(CC)CCCC)OCC(CC)CCCC (stereo not drawn) | inactive | inactive | inactive | inactive | inactive | inactive | inactive | inactive | inactive | inactive
21 | CCCCOCCOCCO | inactive | inactive | inactive | inactive | inactive | inactive | inactive | inactive |  | inactive
22 | Cn1cnc([N+](=O)[O-])c1Sc1ncnc2nc[nH]c12 |  | inactive | inactive | inactive | inactive | inactive | inactive | 30.5 µM (active) and inactive | inactive | inactive
23 | CN1C(C(=O)Nc2ccccn2)=C(O)c2ccccc2S1(=O)=O | inactive | inactive | inactive | inactive | inactive | inactive | inactive | inactive |  | inactive
